The campaign covered roughly 290,000 compounds. About 3,300 (1.1%) were called active. No stated cut-off is given here; in the data, active means binding response below about 67% or above about 130%; inconclusive means no clear call, values can overlap the other calls; inactive means in between. Only a selection was taken, and actives are over-represented in it overall.
biological target: Mitogen-activated protein kinase kinase kinase 2 (Homo sapiens) (UniProt Q9Y2U5); experiment: modulators of MEK5 binding to wildtype MEKK2, primary screen, biochemical, multiplex bead flow cytometry, Alexa488-MEK5 (AID 1531); conditions: Alexa488-MEK5 binding to MEKK2 WT, at 10 µM, actives lie on both sides

Binding response (% of control), active:
Cc1cc(/C=C2/C(=N)N3C(=NC2=O)SN=C3S(C)(=O)=O)c(C)n1-c1ccccc1 -2%
CCCCCCCCCCOC(=O)Cn1c(COc2cccc(OC)c2)[n+](C)c2ccccc21 278%
COc1cccc(Nc2ncccc2C(=O)O)c1 4% [inhibitor]
CN(C)CC(O)COc1ccc(C(C)(C)c2ccc(OCC(O)CN(C)C)cc2)cc1 (stereo not given) 225%
C#CCOCCOCCOCCNc1nc(N2CCN(C(=O)C([C@@H](C)CC)n3cc(C(N)COC(=O)C(F)(F)F)nn3)CC2)nc(N2CCN(C(=O)[C@H](CCCCN)n3cc(C(N)CC(C)C)nn3)CC2)n1 (stereo not given in full) 241%
CCc1ccc(-c2nn(-c3ccccc3)cc2CSC(=N)N)cc1 140%
COc1cccc(C2CC(c3ccccc3)=NN2S(=O)(=O)c2ccccc2)c1OC (stereo not given) 20% [inhibitor]
CCN1CCN(c2ccc(S(=O)(=O)N3CCCCC3)cc2NC(=O)Cc2c(Cl)cccc2Cl)CC1 150%
Cc1cccc(NC(=O)Nc2cccc(Oc3c(F)c(F)c(F)c(F)c3F)c2)c1 235%
CCC(C)OC(=O)C(C)Oc1ccc(-c2ccccc2)cc1 (stereo not given) 2% [inhibitor]
COC(=O)c1[nH]c2ccccc2c1NC(=O)CN1CCCc2ccccc21 -2%
CCN1C(=NCc2ccc(OC)cc2)N[C@@H](CCc2ccccc2)[C@H](C(=O)NCc2ccc(OC)cc2)[C@H]1C 139%
O=C(c1ccco1)N1CCN(c2cccc(Cl)c2)CC1 -2% [inhibitor]
Cc1c(-c2ccccc2)cn2c1-c1ccc(C)n1CC2 55% [inhibitor]
FC(F)(F)c1cccc(N/N=C/c2ccccc2)c1 143%
COCC(C)NC(=O)COc1nncc2ccccc12 (stereo not given) 40% [inhibitor]
COc1ccc(NC(=O)Cn2nnc(C(=O)NCCc3ccc(OC)c(OC)c3)c2N)cc1 2% [inhibitor]
CCCCOC(=O)c1ccc(N2C(=O)CC(N3CCN(C/C=C/c4ccccc4)CC3)C2=O)cc1 (stereo not given) 176%
Cc1ccc2c(c1)C1CN(C)CCC1N2S(=O)(=O)c1ccc(Oc2ccc([N+](=O)[O-])cc2)cc1 (stereo not given) 201%

Binding response (% of control), inactive:
O=C(COc1cc2oc(=O)c3c(c2cc1Cl)CCC3)NCCCN1CCOCC1 100%
CCOC(=O)c1cc(-c2nnc(-c3cc(OC)c(OC)c(OC)c3)o2)c(C)nc1C 104%
CCC(C)NC(=O)C1c2ccccc2Oc2ccccc21 (stereo not given) 72%
COc1ccc(NC(=O)CN2C(=O)COc3ccc(S(=O)(=O)N4CCOCC4)cc32)cc1 97%
CCCNC(=O)NCc1ccc(N2CCCC2=O)cc1 98%
O=C1Nc2cc(C(=O)N3CCN(c4ccc(F)cc4)CC3)ccc2NC1CSCc1cccc(F)c1 (stereo not given) 87%
CC(=O)N[C@H]1[C@H]([C@H](O)[C@H](O)CO)OC(C(=O)O)=C[C@@H]1O 106%
CCOC(=O)c1c(-c2ccc(-c3ccccc3)cc2)csc1NC(=O)CCC(=O)O 97%
COc1ccccc1C(C)NC(=O)Cc1ccsc1 (stereo not given) 104%
CN(CC(=O)O)S(=O)(=O)c1ccc2oc3ccccc3c2c1 110%
Cc1ccc2c(c1)N(CC(=O)NCCCN1CCCCC1)C(=O)c1cccnc1O2 106%
CCOc1ccc(N(CC(=O)NCCOc2ccccc2OC)S(=O)(=O)c2ccccc2)cc1 104%
COc1ccc(CCNCc2c(-c3ccccc3)n(C)c3ccccc23)cc1 131%
C#CCOc1ccc(/C=C2/C(=O)ON=C2C)cc1OCC 107%
CCn1c(CC(=O)Nc2ccccc2)nnc1SCC(=O)N1CCOCC1 96%
Cc1ccc(-c2ccc(=O)n(CC(=O)NCCCN3CCCCC3)n2)cc1 109%
O=C(COc1ccc([N+](=O)[O-])cc1)Nc1ccc(N2CCCC2)cc1 103%
O=C(CN1CCN(c2ccccn2)CC1)Nc1ccc(Br)cc1 109%
Cc1cccc(CCNC(=O)Cn2ncc3c([nH]c4ccc(C)cc43)c2=O)c1 96%
CCOC(=O)c1ccc(Nc2cc3ccccc3c(=O)[nH]2)cc1 99%
CCc1ccc(N(CC(=O)Nc2sc3c(c2C(=O)OC)CCCC3)S(C)(=O)=O)cc1 93%
CCC1=Nc2cc(C(=O)NCCCN3CCOCC3)ccc2Sc2ccc(Br)cc21 108%
COc1ccc(Cl)cc1-n1c(=S)sc2c(=O)n(-c3ccc(F)cc3)c(SCC(=O)O)nc21 101%
O=C(NCc1ccccn1)c1cc(Br)ccc1Cl 106%
CCC(C)C(=O)Nc1ccccc1N1CCN(c2ccc(F)cc2)CC1 (stereo not given) 101%
Cc1cccc(Nc2nc(NCCO)nc(N3CCCC3)n2)c1 109%
COC(=O)C1=C[C@@H](C(=O)OC)[C@@H]2C3=C(C(=O)[C@]2(C)NC(=O)c2ccccc2)[C@H](C)n2c(=O)n(C)c(=O)n2[C@@H]3C1 102%
Cc1cc(C(=O)NCCCc2ccccc2)no1 99%
CC(=O)N1c2ccc(S(=O)(=O)N3CCC(C(=O)NCc4ccc(F)cc4)CC3)cc2CC1C (stereo not given) 99%
COc1ccc(-c2nc3c(s2)CCc2onc(-c4ccc(Br)cc4)c2-3)cc1 95%
O=C(Nc1ccccc1-c1ccccc1)c1ccccc1[N+](=O)[O-] 106%
O=C(COc1ccc(Cl)cc1)Nc1ccc2c(c1)OCO2 100%
Cc1cccc(C(=O)OC(C)CN2CCN(C)CC2)c1 (stereo not given) 97%
CC1(OC(=O)CCc2ccccc2)C(=O)C=C2C=C(c3ccc(C#N)cc3)N(CCc3ccccn3)C=C2C1=O (stereo not given) 111%
O=C(CNC(=O)c1ccc(Br)o1)Nc1ccccc1 99%
Cc1ccc(CNS(=O)(=O)c2ccc3c(c2)N(C)CCO3)cc1 94%
CC(=O)N(C)c1ccc(NC(=O)Nc2cccc3ccccc23)cc1 106%
CC(Sc1nnc(-c2ccccc2F)n1C1CC1)C(N)=O (stereo not given) 104%
CN(Cc1ccccc1)C(=O)C(=O)c1cn(CC(=O)N2CCCC2)c2ccccc12 106%
O=C(c1ccccc1)c1ccc(C(=O)N2CCN(c3ccccc3)CC2)cc1 102%
CCC(C)Sc1nc2c(c(=O)[nH]c(=O)n2C)n1CC(O)COc1cccc2ccccc12 (stereo not given) 107%
CCOc1ccc(CNC(=O)C2CCCN(c3nnc(C)c4c(C)n(-c5ccccc5)nc34)C2)cc1 (stereo not given) 105%
C/C=C/C(=O)OCc1csc(CC(=O)Nc2ccccc2C)n1 94%
CCCCOC(=O)Cn1c(=O)n(CC(=O)OCCCC)c2cc(C)ccc21 97%
CN1CCN(CCNC(=O)Nc2ccc([N+](=O)[O-])cc2)CC1 105%
Nc1nc(Nc2ccccc2F)nc(NC2CCCCC2)c1[N+](=O)[O-] 98%
O=C(c1cccc([N+](=O)[O-])c1)N1CCN(C(=O)c2ccco2)CC1 99%
COc1ccc(CC(=O)N/N=C(\C)c2ccccn2)cc1 99%
CCCCNC(=O)N(O)C1N(/N=C/c2ccccc2O)C(=S)SC1(C)C (stereo not given) 101%
O=C(Nc1cn(-c2ccccc2)nc1-c1ccccc1)c1ccccc1 96%
Cc1cccc(NC(=O)c2cc([N+](=O)[O-])ccc2N2CCN(C)CC2)c1 101%
CS(=O)(=O)N(Cc1nc2sc3c(c2c(=O)[nH]1)CCCC3)C1CCCCC1 99%
COc1ccc(C2CC(c3cccs3)=NN2C(=O)CCC(=O)O)cc1OC (stereo not given) 108%
O=C(CN1CCN(S(=O)(=O)c2cc(Cl)ccc2Cl)CC1)c1ccc(O)c(O)c1 97%
COC(=O)CN1C(=O)[C@H]2[C@@H](/C=C/c3ccccc3)N3C(=O)CN(Cc4ccccc4)C(=O)[C@@]3(Cc3ccccc3)[C@H]2C1=O 95%
Cc1cc(OCC(=O)NCC(O)c2ccccc2)c2c(C)c(C)c(=O)oc2c1 (stereo not given) 100%
Cc1[nH]c2ccccc2c1C(=O)COC(=O)c1c(-c2ccccc2)noc1C 113%
C=Cn1cc[n+](CC(=O)c2ccc(OC)c(OC)c2)c1 96%
O=C(Nc1ccc(Cl)cc1)OCc1cc(-c2ccccc2)on1 112%
CCOc1ccc(C(=O)COC(=O)c2ccc(-n3cnnn3)cc2)cc1 99%
Cc1ccc(C(CNC(=O)Nc2cccc(C)c2)N2CCN(C)CC2)cc1 (stereo not given) 104%
CCN(CC)CCN(C(=O)c1ccc(S(=O)(=O)N2CCOCC2)cc1)c1nc2cc3c(cc2s1)OCCO3 115%
CCc1cccc(C)c1NS(=O)(=O)c1c(C)nc2sccn2c1=O 101%
Cc1ccc(-n2ncc3c2CC(C)(C)CC3NC(=O)Cc2c(C)noc2C)cc1 (stereo not given) 100%
COc1ccccc1OCC(O)CN1CCOCC1 (stereo not given) 109%
CCCCN1C(N)=NC[C@@H]1CC1CCCCC1 119%
CCOC(=O)c1c(-c2ccccc2)oc2cc(Br)c(O)c(C=O)c12 94%
CCCCN(CC)C(=O)c1ccc2c(c1)OCO2 100%
C#CCOCCOCCOCCNc1nc(N2CCN(C(=O)[C@H](CCC(=O)O)n3cc(C(N)CO)nn3)CC2)nc(N2CCN(C(=O)[C@H](Cc3ccc(O)cc3)n3cc(C(N)[C@H](C)CC)nn3)CC2)n1 (stereo not given in full) 108%
COc1ccc(CNC(=O)C(C)NCc2ccccc2Cl)cc1 (stereo not given) 103%
Cc1ccc(-c2nn(-c3ccccc3)cc2CN(Cc2ccccc2)C(=O)CCC(=O)O)o1 97%
CS(=O)(=O)N1CCN(C(=O)CSc2ccccc2)CC1 101%
CCC(C(=O)NCc1cccnc1)n1nc(C)c2sc3ccccc3c2c1=O (stereo not given) 103%
OCC1(CCc2ccccc2)CCN(Cc2ccc3nsnc3c2)CC1 89%
O=C(NCCc1ccc(Cl)cc1Cl)c1cc([N+](=O)[O-])c[nH]c1=O 96%
Cc1c(C)c(C)c(S(=O)(=O)N2CCC3(CC2)OCCO3)c(C)c1C 108%
